Compounds with a hit are over-represented: about 4.8% of the library has one in this group of screens.
hcDAF-12 act – activators of H. contortus DAF-12 nuclear receptor; activation, % at 6.8 µM; HEK293 hcDAF-12 lit1-tk-luc reporter, luminescence; 0% DMSO, 100% Δ7-dafachronic acid; actives 1.4% (n = 370,000);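 active means activation above the mean of all tested compounds plus 3 SD, cut at about 5.5% in these data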
DAX1 inh-1 – inhibitors of human orphan nuclear receptor DAX1 (NR0B1); actives 0.99% (n = 340,000); inhibition, % at 6.75 µM; AID 504766; HEK293 Gal4-DAX1 luciferase reporter, luminescence; P51843;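 active means inhibition above the mean over all tested compounds plus 3 SD, cut at about 4.2% in these data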;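 further: inhibition shows as a rise in luminescence from relieved DAX1 repression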
hgDAF-12 ag – agonists of H. glycines DAF-12 nuclear receptor; HEK293 GAL4-hgDAF12 UAS-luciferase reporter, agonist luminescence; normalized to butyrate control; activation, % at 6.8 µM; actives 1.8% (n = 370,000); AID 687014;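 active means activation above a cutoff set at the mean of all screened compounds plus 3 SD, cut at about 10% in these data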
SMARCA2 activ – SMARCA2 function activation, primary screen. AID 652017. MG213 cells, MMTV-luciferase reporter, dexamethasone, overnight. activation, % at 9.1 µM. actives 1% (n = 370,000); in the data active means activation above about 7.8%
ssDAF-12 act – activates DAF-12 receptor from parasite S. stercoralis; HEK293 ssDAF-12/GRIP1 lit1-tk-luc reporter, luminescence; % of 3 µM dafachronic acid response; activation, % at 6.8 µM; actives 1% (n = 370,000); AID 652126;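 active means activation above the mean over all tested compounds plus 3 SD, cut at about 0.9% in these data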
DAX1 inh-2 – inhibitors of DAX1 repression of SF-1 activated StAR promoter; actives 1.1% (n = 370,000); HEK293T StAR-luciferase reporter, SF-1/DAX-1 repression relief; AID 652010; inhibition, % at 6.8 µM;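 active means inhibition above the mean over all tested compounds plus 3 SD, cut at about 3.6% in these data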;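 further: higher inhibition means more luminescence from relief of DAX-1 repression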
DAX1 inh confirm – confirmation of human DAX1 (NR0B1) inhibitors | actives 87% (n = 2,400) | HEK293T StAR-promoter luciferase reporter, SF-1/DAX-1 repression | shares compounds with DAX1 inh-2 | inhibition, % at 6.8 µM;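 active means inhibition above the average of every tested compound plus 3 SD, cut at about 3.8% in these data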;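 further: active compounds raise luminescence by relieving repression of the StAR reporter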
Target sequence (P51843 whole entry, looked up): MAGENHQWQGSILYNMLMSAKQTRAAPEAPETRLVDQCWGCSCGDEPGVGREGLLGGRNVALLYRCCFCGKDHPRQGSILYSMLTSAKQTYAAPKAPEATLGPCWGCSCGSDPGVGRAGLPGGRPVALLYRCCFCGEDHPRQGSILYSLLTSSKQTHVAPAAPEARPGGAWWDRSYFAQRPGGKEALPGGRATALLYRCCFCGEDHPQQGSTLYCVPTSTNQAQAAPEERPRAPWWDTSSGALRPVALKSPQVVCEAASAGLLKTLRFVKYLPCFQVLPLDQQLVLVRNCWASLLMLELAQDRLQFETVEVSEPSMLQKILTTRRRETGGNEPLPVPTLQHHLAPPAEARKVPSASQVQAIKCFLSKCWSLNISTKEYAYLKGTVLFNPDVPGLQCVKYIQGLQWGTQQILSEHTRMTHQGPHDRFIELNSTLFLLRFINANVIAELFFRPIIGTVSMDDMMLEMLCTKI
SF1 mutant ctr – nonselective inhibitor or artifact in SF-1 mutant DAX1 counter-screen; inhibition, % at 6.8 µM; actives 78% (n = 2,400); shares compounds with DAX1 inh-2; HEK293 StAR-luciferase, SF-1 AF2 mutant, luminescence; AID 652136;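 active means inhibition above the mean of all tested compounds plus 3 SD, cut at about 3% in these data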
Hits are given with their value; i = inactive; nt = not tested or not shown.

SMILES	hcDAF-12 act	DAX1 inh-1	hgDAF-12 ag	SMARCA2 activ	ssDAF-12 act	DAX1 inh-2	DAX1 inh confirm	SF1 mutant ctr
CC(C)(C)c1ccc(C(=O)NCC(=O)N2CCCC2)cc1	i	i	i	i	i	i	nt	nt
Cc1ccc(NC(=O)COc2ccc3c(c2)OCO3)c(Cl)c1	i	i	13	i	i	5.0	9.2	4.3
O=C(Nc1ccccc1)C(=O)Nc1ccc2c(c1)N(C(=O)C1CC1)CCC2	i	i	11	i	i	6.0	4.1	i
CC(C)c1cc(C(C)C)c(S(=O)(=O)N2CCC(C(=O)NCc3cccs3)CC2)c(C(C)C)c1	i	nt	i	i	i	i	nt	nt
Cc1cs/c(=N/C(=S)Nc2ccccc2)n1C	i	i	12.8	i	0.9	5.6	12.2	5.8
C(=Cc1cnc2ccccc2n1)c1ccc2c(c1)OCO2	i	i	i	i	i	i	nt	nt
CC(=O)Nc1cccc(-c2cc(C(C)=O)c3n(c2=O)CCC3)c1	i	nt	i	i	i	i	nt	nt
COCCCN1C(=O)[C@H](CC(=O)NCCC(C)C)[C@]2(C(=O)OC)CCCCC=C12	i	nt	i	i	i	i	nt	nt
Cc1cccc(N2CCN(C(=O)c3[nH]c(C(F)(F)F)nc3-c3ccccc3)CC2)c1C	i	nt	i	i	i	10.4	9.8	i
CCN(CC)CCCNc1nc2cc(OC)c(OC)cc2c2nc(-c3ccccc3)nn12	i	i	i	i	i	i	nt	nt
CCOC(=O)COc1ccc(C(C)c2ccc(NC(=O)OC(C)(C)C)cc2)cc1 (stereo not drawn)	i	nt	i	i	i	i	nt	nt
Nc1cnn(C2OC(CO)C(O)C2O)c(=O)n1 (stereo not drawn)	i	i	i	i	i	4.6	6.8	i
O=C(COc1ccc(F)cc1)Nc1nccs1	i	i	12	i	i	7.5	11	6.3
Cc1cccc(NC(=S)NC(=O)C2CC2)c1	nt	i	nt	nt	nt	nt	nt	nt
C=CCN(Cc1ccc2c(c1)OCO2)C(C#Cc1ccccc1)c1ccccc1C(F)(F)F (stereo not drawn)	i	nt	i	i	i	i	nt	nt
CCOC(=O)[C@]12CCCC=C1N(Cc1ccc3c(c1)OCO3)C(=O)[C@H](CC(=O)NCc1cccc3ccccc13)C2	i	nt	i	i	i	6.2	i	i
Nn1c(SCC(=O)NC2CCCCC2)nnc1-c1n[nH]c2c1CCC2	i	nt	i	i	i	i	nt	nt
Cc1ccc(C(=O)N/N=C/c2ccc(-c3cccc(Cl)c3)o2)cn1	i	i	i	i	i	i	nt	nt
Cc1sc(=NC(=O)c2ccco2)n(C)c1-c1ccccc1	i	i	i	i	i	5.5	14	6.3
COc1ccccc1CNC1CCC12CCC(c1ccccc1)CC2 (stereo not drawn)	i	nt	i	nt	i	nt	nt	nt
COc1cc2c(O)c3c(c(-c4ccc5c(c4)OCO5)c2cc1OC)C(=O)OC3	i	i	i	i	i	6.6	15	i
Cc1cccc(C(=O)N[C@H]2CC[C@@]34CCCN3C(=O)CCC[C@H]4[C@H]2C)c1	i	nt	i	nt	i	nt	nt	nt
COC(=O)[C@H](C(C)C)N1CCc2nnn(Cc3ccc(C)cc3)c2-c2cc(F)ccc2S1(=O)=O	i	nt	i	i	i	i	nt	nt
Cc1cccc2c1-c1sc(C(=O)N3CCCCC3)cc1CO2	i	i	i	i	i	5.3	9.6	5.7
S=C(NCCc1ccccc1)Nc1ncccn1	i	i	i	i	i	5.5	3.9	i
SMILES	hcDAF-12 act	DAX1 inh-1	hgDAF-12 ag	SMARCA2 activ	ssDAF-12 act	DAX1 inh-2	DAX1 inh confirm	SF1 mutant ctr
O=C1/C(=C/c2cccs2)CCC/C1=C\c1cccs1	6.2	i	12	i	i	6.8	13	11
Cc1cc(C)cc(C(=O)OCCCN(C)C2CN(Cc3cn(Cc4cccc(F)c4)nn3)S(=O)(=O)C2)c1 (stereo not drawn)	i	nt	i	i	i	i	nt	nt
CC(=O)NC(CC(=O)N1CCN(C(C)=O)CC1)c1ccccc1 (stereo not drawn)	i	i	i	i	i	5.3	i	i
CC1Sc2ccc(C(=O)OCc3ccccc3Cl)cc2NC1=O (stereo not drawn)	i	i	i	i	i	6.1	7.3	5.9
CCOC(=O)[C@@]12CN(C(=O)OC(C)(C)C)CC=C1N(Cc1ccc(OC)cc1)C(=O)[C@H]2CC(=O)NCCCOC	i	nt	i	i	i	i	nt	nt
Cc1nc2cc(NC(=O)c3ccco3)ccc2n1C	i	i	12	i	i	7.7	11	7.4
CCOc1ccc(NC(=O)C(=O)NCC2CCCN2CC)cc1 (stereo not drawn)	i	i	i	i	i	i	nt	nt
Cc1cc(N)n2ncc(-c3cccc(Br)c3)c2n1	i	i	i	i	i	4.9	7.0	3.7
COc1ccc(/C=N/n2cnnc2)cc1COc1ccccn1	i	i	i	i	i	i	nt	nt
COc1ccc(C(=O)CSc2nccn2C)c(OC)c1	i	i	11	i	i	6.9	5.5	i
CC(=O)c1ccc(-c2c(CCO)sc3ccccc23)cc1	i	nt	i	i	i	5.7	i	3.0
Cc1ccc(OCC(=O)NC(=S)Nc2ccc(Br)c(C)n2)cc1	i	i	i	i	i	i	nt	nt
COC(=O)C[C@H]1C[C@@H]2c3cc(NS(=O)(=O)c4ccc(OC)cc4)ccc3O[C@@H]2[C@H](CO)O1	i	i	i	i	i	i	nt	nt
Cc1ccc(NC(=O)c2ccc3c(c2)OCCO3)nc1	i	i	12	i	i	6.1	i	i
O=C(CCS(=O)(=O)c1ccccc1)N1CCN(c2ccccc2)CC1	i	i	i	i	i	9.3	6.8	3.7
COc1ccccc1C(=O)Nc1nnc(SCC(=O)NCC2CCCO2)s1 (stereo not drawn)	i	i	11	i	i	10	9.6	9.2
C[C@@H]1CCN(C2CC2)S(=O)(=O)c2ccc(N3CCC[C@H]3C)cc2O1	i	nt	i	i	i	i	nt	nt
COC(=O)C1=C(C)N(C)C(=NCc2ccc(OC)cc2)NC1c1cccc(F)c1 (stereo not drawn)	i	nt	i	i	i	i	nt	nt
CCCCc1c(-c2ccccc2OC)ncn1C1CCCCC1	i	nt	i	i	i	i	nt	nt
O=C(COc1ccccc1)NCC(=O)NC1=NCCS1	i	i	i	i	i	i	nt	nt
CCCn1c2ccccc2c2cnn(CC(=O)NCCCN3C(C)CCCC3C)c(=O)c21 (stereo not drawn)	i	i	i	i	i	5.6	i	i

Screening data deposited in PubChem by The Scripps Research Institute Molecular Screening Center.
